Results taken from patent US20060069055, “Delivery of polynucleotides” (published 2006).

Biological target: NF-kB p65/p50 heterodimer (Homo sapiens, UniProt Q04206;P19838 Q04206:1-551,P19838:1-433)
Assay: EMSA
Conditions: protein: extract; tags: nuclear extract of LPS-stimulated THP-1 cells; dsDNA, one strand shown
Text: The EMSA assay was employed to characterize oligonucleotide decoys for the NF-κB transcription factor. […] Using the above modified oligonucleotides to compete for binding for the above-mentioned NF-κB family members, it was possible to compare the binding affinity of these oligonucleotides against the high affinity radiolabeled probe and each other. This assay has also enabled the design of a decoy which selectively binds particular members of the NF-κB family. By using increasing concentrations of various oligonucleotides, it was observed that, by deleting or changing targeted residues in the binding site, it was possible to specifically decrease the binding of the decoy molecule to p50/p50 homodimers, while retaining the affinity for p65/p50 and cRel/p50 heterodimers.
The NF-κB gel shift assays (EMSA) were performed as follows. A double-stranded oligonucleotide containing a consensus NF-κB binding site (5′ […].GGC 3′) (SEQ ID NO: 26) was end-labeled with γ³²P-ATP using T4 Polynucleotide Kinase (Promega). One microgram of a nuclear extract prepared from LPS stimulated THP-1 cells (human monocyte cell line) was incubated with 35 fmol of radiolabeled probe in the presence or absence of competing unlabeled NF-κB double-stranded oligonucleotides (dsODN) or scrambled dsODN. The incubations were carried out at room temperature for 30 minutes in a 20 μl reaction volume composed of 10 mM Tris-HCl pH 8, 100 mM KCL, 5mM MgC12, 2mM DTT, 10% Glycerol, 0.1% NP-40, 0.025% BSA and 1 μg Poly-dIdC. The reactions were loaded onto a 6% polyacrylamide gel, subjected to electrophoresis and dried. The dried gels were imaged and quantitated using a Typhoon 8600 Phosphorlmager (Amersham) and ImageQuant software. The identity of the NF-κB proteins contained in complexes bound to the radiolabeled oligonucleotide probe were identified by pre-incubating the reactions for 5 minutes with individual antibodies specific for each member of the NF-κB family prior to the addition of the radiolabeled probe.

Sequence of NF-kB p65/p50 heterodimer (Q04206 whole entry, chain 1 of 2): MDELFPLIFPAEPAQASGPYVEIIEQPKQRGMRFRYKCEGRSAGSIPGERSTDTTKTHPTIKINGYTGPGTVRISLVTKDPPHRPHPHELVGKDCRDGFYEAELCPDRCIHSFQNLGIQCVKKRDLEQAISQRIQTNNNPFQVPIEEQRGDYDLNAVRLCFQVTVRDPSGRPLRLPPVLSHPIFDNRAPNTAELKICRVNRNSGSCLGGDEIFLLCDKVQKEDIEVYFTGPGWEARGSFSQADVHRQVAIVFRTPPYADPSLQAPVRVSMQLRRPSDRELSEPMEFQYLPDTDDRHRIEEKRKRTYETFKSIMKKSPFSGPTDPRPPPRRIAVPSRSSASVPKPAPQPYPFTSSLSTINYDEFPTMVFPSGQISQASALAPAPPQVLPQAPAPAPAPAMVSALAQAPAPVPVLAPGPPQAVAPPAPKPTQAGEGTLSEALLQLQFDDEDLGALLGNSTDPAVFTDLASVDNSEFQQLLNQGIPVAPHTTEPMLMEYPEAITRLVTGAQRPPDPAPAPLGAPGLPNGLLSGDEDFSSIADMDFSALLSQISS
Sequence of NF-kB p65/p50 heterodimer (P19838 1-433, chain 2 of 2): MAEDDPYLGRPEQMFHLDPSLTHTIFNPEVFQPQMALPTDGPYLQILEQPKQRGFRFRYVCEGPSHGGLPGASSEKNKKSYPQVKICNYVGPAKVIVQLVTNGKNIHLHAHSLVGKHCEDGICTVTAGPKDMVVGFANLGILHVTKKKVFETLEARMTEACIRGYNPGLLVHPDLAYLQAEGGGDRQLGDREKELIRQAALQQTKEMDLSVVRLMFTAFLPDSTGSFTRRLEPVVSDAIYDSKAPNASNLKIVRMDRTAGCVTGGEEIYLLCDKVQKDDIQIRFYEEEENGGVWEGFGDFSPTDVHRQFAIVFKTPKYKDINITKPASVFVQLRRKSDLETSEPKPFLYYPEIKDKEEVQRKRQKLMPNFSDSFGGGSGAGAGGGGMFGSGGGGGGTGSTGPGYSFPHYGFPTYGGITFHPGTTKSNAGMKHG

Sequence | IC50 [fold molar excess]
TGAGGACTTTCCAGGCTC | 92
TTGAGGACTTTCCAGGC | 87
TCGGATTTCCTC | 74
TGAGGACTTTCCAGGC | 93
TCGGACTTTCCTC | 81
AGTTGAGGATTTCCAGGC | 73
ATGGACTTTCCGT | 72.5
AGTTGAGGATTTCCCAGGC | 54
TTGAGGACTTTCCAGGCTC | 87
